Source: PubChem
Rows were chosen to be rich in hits. Some 21% of all compounds tested hit in one or more screens of this group.
TDP1 cell noCPT = qHTS for Inhibitors of human tyrosyl-DNA phosphodiesterase 1 (TDP1): qHTS in cells in absence of CPT; DT40 Tdp1-/- hTDP1 cells, no CPT, ATP luminescence, 48 h; Potency, µM (titrated, usually from 46.2 µM), hits mostly inhibitors; 420,000 compounds, 15% hits; AID 686978, 2013; note: nearly all actives have a fitted effect of over 55% in size
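Seeded 400 DT40-hTDP1 cells/well (vehicle DMSO, no 20 nM CPT); pinned compounds; ≥48 hr at 37 °C; CellTiter-Glo luminescence as viability measure.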
VP16 counter = VP16 counterscreen qHTS for inhibitors of ROR gamma transcriptional activity. Drosophila S2 Gal4-VP16 UAS-luciferase, luminescence, 20 h. Potency, µM (titrated, usually from 53.6 µM), actives largely listed as inhibitors. 310,000 compounds, 3.5% hits. AID 2546, 2010;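 note: Gal4-VP16 expression switched on by copper sulfate through the metallothionein promoter; nearly all actives have a fitted effect of over 50% in size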
ELG1 repair inh = qHTS screen for small molecules that inhibit ELG1-dependent DNA repair in human embryonic kidney (HEK293T) cells expressing luciferase-tagged ELG1; AID 504467, 2011; HEK293T ELG1-luciferase reporter, luminescence, 16 h; DNA damage induced by 5-fluorouridine; Potency, µM (series often up to 46.1 µM), usual class: inhibitors; 330,000 compounds, 2.3% hits; note: nearly all actives have a fitted effect of over 55% in size
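Reporter activity after DNA damage by 5-fluorouridine is monitored. Compound-treated cells incubate 16 hr at 37 °C, then ONE-Glo is added for 30 min before luminescence reading.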
IL1B secr inh = qHTS for Inhibitors of Inflammasome Signaling: IL-1-beta AlphaLISA Primary Screen; THP-1 LPS/ATP IL-1B secretion, AlphaLISA, 16 h; active compounds read low; activity change, % at 57.5 µM; 360,000 compounds, 4.7% hits; in the data active = activity change below about -50%; inconclusive = mostly about -30% to -49%
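THP-1 cells pretreated 1 hr with compounds (up to 57.5 uM final), then stimulated with LPS (250 ng/mL final) plus ATP (1.25 mM final); secreted IL-1B measured by AlphaLISA after 16 hr, decreased signal indicating inhibition.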
RORgamma inh = qHTS for inhibitors of ROR gamma transcriptional activity | Drosophila S2 Gal4-RORgamma UAS-luciferase reporter, 20 h | Potency, µM (doses to about 53.6 µM), actives largely listed as inhibitors | 310,000 compounds, 5.4% hits; note: nearly all actives have a fitted effect of over 60% in size
Target sequence (P51450 whole entry, looked up, the tested form may be a part): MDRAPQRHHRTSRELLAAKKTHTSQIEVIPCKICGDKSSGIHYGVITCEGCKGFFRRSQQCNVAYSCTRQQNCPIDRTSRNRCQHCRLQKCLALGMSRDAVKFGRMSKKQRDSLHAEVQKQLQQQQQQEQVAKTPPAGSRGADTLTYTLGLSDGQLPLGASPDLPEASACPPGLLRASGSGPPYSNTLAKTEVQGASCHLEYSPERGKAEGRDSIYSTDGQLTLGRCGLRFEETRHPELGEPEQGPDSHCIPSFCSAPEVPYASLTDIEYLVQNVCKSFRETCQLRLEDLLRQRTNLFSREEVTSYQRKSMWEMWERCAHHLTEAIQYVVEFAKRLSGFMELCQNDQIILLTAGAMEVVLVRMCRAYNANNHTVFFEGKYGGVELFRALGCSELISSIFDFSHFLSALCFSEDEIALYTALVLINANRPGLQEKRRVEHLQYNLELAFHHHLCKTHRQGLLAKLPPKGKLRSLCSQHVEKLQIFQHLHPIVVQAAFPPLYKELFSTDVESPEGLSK
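Compounds are pin-transferred onto Drosophila Schneider cells expressing a copper-inducible Gal4–ROR gamma transactivation domain fusion. After 1 hr, copper sulfate is added to 700 uM final; luciferase is read 20 hr later.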
DT40 TDP1 CPT = qHTS for Inhibitors of human tyrosyl-DNA phosphodiesterase 1 (TDP1): qHTS in cells in presence of CPT | chicken DT40 Tdp1-/-;hTDP1 cells + 20 nM CPT, ATP luminescence, 48 h | Potency, µM (series often up to 46.2 µM), usual class: inhibitors | 420,000 compounds, 12% hits | AID 686979, 2013; note: nearly all actives have a fitted effect of over 55% in size
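Cell growth measured by CellTiter-Glo luminescence after a minimum 48 h, 37 C compound exposure with 20 nM CPT in Tdp1-knockout DT40 cells stably expressing hTDP1, seeded 400/well; qHTS titration format.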
A number is an active result; n = inactive; u = inconclusive; x = no result shown; [ ] = dose if it differs, or a comment. Unless noted, calls come from the whole dose curve; as a rule, active = well fitted curve in the direction sought with a large enough effect; inconclusive = small, poorly fitted or top-dose-only effect, or another doubt; inactive = no such curve, though single readings can be large; an effect the other way counts as inactive or inconclusive.

SMILES | TDP1 cell noCPT | VP16 counter | ELG1 repair inh | IL1B secr inh | RORgamma inh | DT40 TDP1 CPT
Clc1cccc(Cl)c1CO/N=C/c1c(-c2ccccc2)nc2n1CCS2 | 21µM | n | n | n | 7.1µM | 18µM
O=C(Cc1ccccc1)Nc1cccc(N2C(=O)C=CC2=O)c1 | 4.6µM | 5µM | n | -67 | 3.5µM | 5.2µM
O=C(N/N=C/C=C\c1ccccc1[N+](=O)[O-])c1cc(-c2ccc3ccccc3c2)n[nH]1 | 18.4µM | 4.47µM | n | n | 3.16µM | u
Cn1c(=O)n(C)c2cc(CNCc3ccc(C(=O)O)cc3)ccc21 | n | x | x | x | x | n
Cc1cccc(C(=O)NCCCNC(=O)c2ccccn2)c1 | n | n | n | n | n | n
COc1cc(CNC[C@H]2O[C@@H](n3cc(C)c(=O)[nH]c3=O)C[C@@H]2O)ccc1OCc1cccc(Cl)c1 | n | x | x | n | x | n
O=C(c1ccccc1)N1CCCCC1CCN1CCCCC1 (centres undefined) | n | x | x | x | x | n
CN1CCN(c2ncc3nc(-c4ccc(F)cc4)c(=O)n(Cc4cccs4)c3n2)CC1 | u | n | x | x | u | u
CN1CCN(C(=O)Cn2ncc3c4ccccc4n(Cc4ccc(F)cc4)c3c2=O)CC1 | 7.3µM | x | x | x | x | 15µM
COC(=O)NC(/C(C(=O)OC)=C(\C)NCc1ccccc1)c1ccc(Cl)cc1 (centres undefined) | x | n[10 µM] | x | x | n[10 µM] | x
COc1ccc(N2CCN(C(c3ccc(F)cc3)c3sc4nc(-c5ccco5)nn4c3O)CC2)cc1 (centres undefined) | u | x | x | x | x | n
O=C(Nc1ccccc1C(=O)OCc1cc(=O)n2ccsc2n1)c1ccc(Cl)cc1 | n | x | x | x | x | n
COc1cccc(C(=O)NCCS(=O)(=O)NCc2ccccn2)c1 | n | x | n | n | x | n
O=C(Nc1ccc(N2CCN(C(=O)c3ccc(Cl)cc3)CC2)cc1)c1cc2ccccc2o1 | n | n | u | n | n | u
O=S(=O)(Nc1cccc2cccnc12)c1ccc(Br)cc1 | x | 1.26µM | x | x | 0.562µM | x
O=[N+]([O-])c1ccc(N2CCN(Cc3ccccc3)CC2)c2c1no[n+]2[O-] | 0.259µM | x | x | -86.5 | x | 0.164µM
O=C(NCc1ccc(F)cc1)C1(S(=O)(=O)c2ccc(Cl)cc2)CC1 | n | n | u | n | n | n
COc1cccc(CNC(=O)COC(=O)c2ccc(-c3ccc(O)cc3)cc2)c1 | 3.3µM | x | x | n | x | u
Cc1cc(NC(=O)CN2CCC(n3nnc4cc(C(F)(F)F)ccc43)CC2)no1 | u | n | u | n | n | u
COc1ccc(S(=O)(=O)NCc2ccc(C(=O)NCc3ccccc3)cc2)cc1 | n | x | x | x | x | n
Cc1ccc(S(=O)(=O)NCCc2ccncc2)cc1 | n | n | n | n | n | u
CCc1ccccc1NC(=O)c1cc(S(=O)(=O)N2CCCc3ccccc32)ccc1F | 18µM | x | x | x | x | 16µM
COc1ccc(CNC(=O)COC(=O)c2c(NC(C)=O)sc(C)c2C)cc1OC | 23µM | x | x | u | x | u
N#CC(C#N)=Cc1ccc(NC(=O)c2ccc(Br)cc2)cc1 | 16µM | n | u | u | n | 21µM
Cc1nc(NC(C)C)c2oc3ccccc3c2n1 | 13µM | u | u | u | n | u
SMILES | TDP1 cell noCPT | VP16 counter | ELG1 repair inh | IL1B secr inh | RORgamma inh | DT40 TDP1 CPT
CC(=O)Oc1ccc2c(c1)C(=O)CCCCCC(=O)O2 | n | x | x | n | x | n
CC(C)(C)C(=O)N1CCN(c2nc3ccccc3s2)CC1 | u | n | u | n | n | n
O=C(CCS(=O)(=O)c1ccccc1)N(Cc1cccnc1)c1nc2ccc(Cl)cc2s1 | 13µM | x | x | x | x | 5.8µM
CCOC(=O)COc1cc(N)c(Cl)cc1Cl | n | n | n | -53.4 | n | n
Nc1nnc2c(n1)[nH]c1ccccc12 | u | x | x | x | x | n
CCOc1cc(C2c3c(oc4ccc(F)cc4c3=O)C(=O)N2Cc2ccc(C)cc2)ccc1O (centres undefined) | u | x | x | x | x | 1.3µM
C#CCN(C[C@@H]1[C@@H](OC(=O)Nc2cccs2)[C@@H](OC(=O)Nc2cccs2)Cn2c(=O)ccc(=O)n21)S(=O)(=O)c1ccc(C)cc1 | 3.3µM | x | x | -107 | x | 2.9µM
Cc1c(CCCl)c(Cl)n2c(nc3ccccc32)c1C#N | 0.65µM | x | x | -113 | x | 0.92µM
CCN(CC)c1ccc(NC(=O)C2CCCN(S(=O)(=O)c3ccc4c(c3)oc(=O)n4C)C2)c(C)c1 (centres undefined) | 10.3µM | x | x | x | x | 20.6µM
COc1ccc(CC(=O)NCC(c2cccs2)S(=O)(=O)c2ccc(C)cc2)cc1 (centres undefined) | 25.9µM | x | x | x | x | u
COc1ccc(S(=O)(=O)N2CCc3ccccc32)cc1C(=O)NCCc1ccc(S(N)(=O)=O)cc1 | n | x | n | n | x | n
CCN(c1ccc(OC)cc1)S(=O)(=O)c1cc(-c2cc(C)no2)ccc1C(C)C | 21µM | n | n | n | n | u
C[C@H](OC(=O)c1[nH]cnc1C(=O)N1CCN(C(=O)OC(C)(C)C)CC1)c1ccccc1 | 25.9µM | x | n | n | x | u
COc1ccc(-c2cc(C(=O)OCC(=O)Nc3ccc4c(c3)OCO4)c3ccccc3n2)cc1 | 21µM | n | u | n | n | u
COCc1nnc(NC(=O)c2cccc(NC(=O)c3ccccc3)c2)s1 | 21µM | n | n | n | n | u
CSCCC1NC(=O)C(C(C)=NNC(N)=O)=C1O (centres undefined) | 16.4µM | x | x | n | x | u
CCOc1ccc(CCNC(=O)C2CCN(C(=O)N3CC(CC)Oc4ccccc43)CC2)cc1 (centres undefined) | 15µM | x | x | x | x | 15µM
C[C@@H]1CN([C@H](C)CO)C(=O)CCCn2nncc2CO[C@H]1CN(C)Cc1ccc(Oc2ccccc2)cc1 | u | x | x | n | x | u
CC1Cc2cc(S(=O)(=O)N3CCC(C(=O)N4CCN(c5ccccc5F)CC4)CC3)ccc2N1C(=O)C1CC1 (centres undefined) | u | n | u | -51.5 | n | u
CCCCCn1c(=S)[nH]c2ncccc2c1=O | n | 2.8µM | u | n | 1.1µM | n
O=C(NC1CCCCC1)NS(=O)(=O)c1ccc2c(c1)CCC2 | n | x | x | n | x | n
CCCc1cc(N2CCCC2)n2nc(C)c(-c3ccccc3)c2n1 | u | n[0.365 µM] | n | n | u | u
CC(C)(C)c1cc(Br)c(O)c(N=Nc2ccc(S(=O)(=O)N3CCOCC3)cc2)c1 | u | u | u | u | 6.3µM | u
O=C(NCCc1ccccc1)C1CCN(c2ncnc3c2nc2n3CCCCC2)CC1 | n | x | x | x | x | n
